Experimental data: PubChem BioAssay
The source made the active and inactive calls.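 Rule for the calls, unless noted: active = inhibition above 20% together with a positive visual image hit; inconclusive = visual image hit but inhibition not above 20%; inactive = no visual image hit.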

How the values were obtained:
[1] = inhibitors of TNFa-induced NFkB p65 translocation, primary screen, imaging, HUVEC, MLSMR starter and 10KST1 sets (AID 438); conditions: HUVEC TNFa-induced p65 nuclear translocation; cell count: measured here: nuclei count (cytotoxicity indicator), at 2.08 µM; inhibition: at 2 µM, stronger effect = higher value, 0% TNFa-plus-vehicle, 100% no-TNFa wells;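 note: compound added about 3h40 before a 20 min TNFalpha stimulation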;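 for inhibition: signal is the nuclear over cytoplasmic p65 intensity ratio per well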
[2] = inhibitors of mutant huntingtin aggregation, primary screen, imaging, exon1htt(103Q)mCFP cells, high-content imaging (AID 483;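 active = visual image review flags a hit and inhibition of aggregation exceeds 20%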;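 note: compound exposure lasted 3 days before fixation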;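 for nuclei count: percent of the per-plate median nuclei count of sample wells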); conditions: exon1htt(103Q)mCFP cell line, aggregate imaging, at 2 µM; inhibition of aggregation: stronger effect = higher value; nuclei count: measured here: cell count, toxicity
[3] = inhibitors of E-selectin induction by TNFa, primary screen, imaging, HUVEC, immunofluorescence, MLSMR starter and 10KST1 sets (AID 487;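 active = visually confirmed hit in the image check and inhibition above 20%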;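 for inhibition: signal is fraction of cell area covered by stained E-selectin grains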;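 for nuclei count: 100% = median nuclei count of all wells on the same plate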); conditions: HUVEC TNFalpha-induced E-selectin immunofluorescence imaging, at 2 µM; inhibition: stronger effect = higher value; nuclei count: measured here: cell number, toxicity
[4] = biological target: Voltage-gated potassium channel subunit beta-2 (Rattus norvegicus) (UniProt P62483); experiment: KvBeta enzyme negative modulators, primary screen, biochemical, NADPH fluorescence (AID 622;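 active = fluorescence slope higher than the sample average by over 3 SD, cut at about -0.22 in these data, passing the limit was not always enough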;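 note: slope of raw intensity against log time taken from 70 to 1610 s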); conditions: recombinant KvBeta, 4-cyanobenzaldehyde reduction, at 10 µM, stronger effect = higher value
[5] = biological target: Voltage-gated potassium channel subunit beta-2 (Rattus norvegicus) (UniProt P62483); experiment: KvBeta positive modulators, primary screen, biochemical, NADPH fluorescence (AID 623;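 active = NADPH fluorescence slope more negative than the mean of all samples by about 3 SD, 99.7% confidence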;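 note: fluorescence intensity change per second fitted from 20 to 320 s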); conditions: Recombinant KvBeta, NADPH fluorescence decrease slope, 10 min; at 10 µM; stronger effect = lower value
[6] = biological target: Alpha-2C adrenergic receptor (Homo sapiens) (UniProt P18825); experiment: modulators of alpha2C/GIRK thallium flux, primary screen, cell-based, HEK293 alpha2C/GIRK1/2 (AID 624;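 active = fluorescence slope after compound addition differing from the mean of all screened samples at 99.7% confidence, in either direction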;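 note: slope of fluorescence ratio to pre-addition baseline per second over 15 to 24 s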); conditions: thallium flux BTC fluorescence, at 10 µM, actives lie on both sides
[7] = inhibitors of Sendai virus-induced IRF3 signaling, primary screen, TLR/RLR signaling modifier project, cell-based, Sendai virus stimulus, luciferase, 10K MLSCN set (AID 602276;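 active = inhibition at or above 50% at 10 µM; inactive = inhibition below 50%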;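 note: firefly luciferase from ISG56 promoter only with Renilla not read in this screen; 0% = Sendai virus plus DMSO and 100% = medium plus DMSO without virus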); conditions: HEK293 RL24 IRF3 luciferase reporter, at 10 µM, stronger effect = higher value
[8] = inhibitors of poly I:C-induced TLR3 signaling, primary screen, cell-based, poly I:C stimulus, luciferase, 10K MLSCN set (AID 602277;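 active = inhibition of the reporter signal at or above 50%; inactive = inhibition below 50%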); conditions: HEK293-TLR3 RL24 IRF3 luciferase reporter, at 10 µM, stronger effect = higher value

Alpha-2C adrenergic receptor (Homo sapiens), sequence (P18825 whole entry, looked up): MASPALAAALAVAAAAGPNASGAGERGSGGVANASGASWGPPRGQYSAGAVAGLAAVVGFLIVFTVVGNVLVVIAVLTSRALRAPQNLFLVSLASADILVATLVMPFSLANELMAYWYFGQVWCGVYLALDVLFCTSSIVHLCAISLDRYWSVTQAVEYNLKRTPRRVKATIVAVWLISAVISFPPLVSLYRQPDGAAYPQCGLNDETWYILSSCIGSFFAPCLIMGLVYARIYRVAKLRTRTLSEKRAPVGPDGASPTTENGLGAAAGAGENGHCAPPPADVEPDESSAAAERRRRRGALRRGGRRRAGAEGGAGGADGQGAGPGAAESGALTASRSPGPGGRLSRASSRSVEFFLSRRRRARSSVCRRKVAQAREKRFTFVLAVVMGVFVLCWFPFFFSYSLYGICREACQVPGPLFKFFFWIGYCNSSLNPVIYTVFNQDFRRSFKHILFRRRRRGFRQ
Voltage-gated potassium channel subunit beta-2 (Rattus norvegicus), sequence (P62483 whole entry, looked up): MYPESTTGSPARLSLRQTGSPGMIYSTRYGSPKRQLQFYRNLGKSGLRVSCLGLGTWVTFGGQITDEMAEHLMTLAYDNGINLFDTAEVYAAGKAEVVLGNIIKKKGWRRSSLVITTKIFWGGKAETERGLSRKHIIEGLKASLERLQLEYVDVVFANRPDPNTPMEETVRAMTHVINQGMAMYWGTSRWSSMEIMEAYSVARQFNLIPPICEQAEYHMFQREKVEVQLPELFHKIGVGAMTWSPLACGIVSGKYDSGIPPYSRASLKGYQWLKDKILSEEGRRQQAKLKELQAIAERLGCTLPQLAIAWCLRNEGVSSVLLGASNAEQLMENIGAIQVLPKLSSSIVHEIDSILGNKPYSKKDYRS

Which cell count [1] does the source give for `Cc1cc(C)n(-c2ccc(C(=O)Nc3ccc4c(c3)OCCO4)cc2)n1` here?
The cell count was 529.

And the inhibition [1]?
The inhibition was -16.3% (inactive).

What about the inhibition of aggregation [2] of the same compound?
The inhibition of aggregation was -2.4% (inactive).

And the nuclei count [2]?
Its nuclei count is 103%.

What about the inhibition [3] of the same compound?
Its inhibition is 11.9% (inactive).

What about the nuclei count [3] of the same compound?
Its nuclei count is 110%.

And the fluorescence slope [4]?
The fluorescence slope was -0.254 (inactive).

And the NADPH fluorescence slope [5]?
The NADPH fluorescence slope was -2.3e-05 (inactive).

And the slope [6]?
Its slope is 0.00537 (inactive).

What about the inhibition [7] of the same compound?
Its inhibition is -19.7% (inactive).

What about the inhibition [8] of the same compound?
The inhibition was -108% (inactive).

For `CCc1ccc(C=NC23CN4CN(CN(C4)C2)C3)s1`, which cell count [1] is on record?
Its cell count is 319.

And the inhibition [1]?
The inhibition was -14.4% (inactive).

And the inhibition of aggregation [2]?
The inhibition of aggregation was -5.7% (inactive).

And the nuclei count [2]?
The nuclei count was 106%.

What about the inhibition [3] of the same compound?
The inhibition was -41.8% (inactive).

What about the nuclei count [3] of the same compound?
The nuclei count was 122%.

What about the fluorescence slope [4] of the same compound?
Its fluorescence slope is -0.438 (inactive).

And the NADPH fluorescence slope [5]?
Its NADPH fluorescence slope is 5.9e-05 (inactive).

What about the slope [6] of the same compound?
Its slope is 0.00606 (inactive).

And the inhibition [7]?
Its inhibition is -1.05% (inactive).

What about the inhibition [8] of the same compound?
Its inhibition is -0.158% (inactive).

Which results are given for `N#Cc1ccc(CSc2nnc(-c3cccs3)n2-c2ccccc2)cc1`?
cell count [1]: 369; inhibition [1]: -6% (inactive); inhibition of aggregation [2]: -12.4% (inactive); nuclei count [2]: 99.1%; inhibition [3]: -50% (inactive); nuclei count [3]: 120%; fluorescence slope [4]: -0.5 (inactive); NADPH fluorescence slope [5]: 9.2e-06 (inactive); slope [6]: 0.00461 (inactive); inhibition [7]: -0.725% (inactive); inhibition [8]: 2.95% (inactive)

With `CCOC(=O)c1cc2sccc2n1Cc1ccccc1` as the compound, how does the cell count [1] read?
Its cell count is 417.

What about the inhibition [1] of the same compound?
Its inhibition is 7.3% (inactive).

What about the inhibition of aggregation [2] of the same compound?
The inhibition of aggregation was -5.2% (inactive).

And the nuclei count [2]?
The nuclei count was 101%.

What about the inhibition [3] of the same compound?
The inhibition was -147% (inactive).

And the nuclei count [3]?
The nuclei count was 99.7%.

And the fluorescence slope [4]?
The fluorescence slope was -0.598 (inactive).

What about the NADPH fluorescence slope [5] of the same compound?
The NADPH fluorescence slope was -9.9e-06 (inactive).

And the slope [6]?
Its slope is 0.00361 (inactive).

And the inhibition [7]?
The inhibition was -10.3% (inactive).

What about the inhibition [8] of the same compound?
Its inhibition is -7.29% (inactive).

For `COc1cc(C2c3c(n[nH]c3C)C(=O)N2c2ccc(Br)cc2)ccc1O` (centres undefined), which cell count [1] is on record?
Its cell count is 677.

And the inhibition [1]?
Its inhibition is -3.9% (inactive).

What about the inhibition of aggregation [2] of the same compound?
Its inhibition of aggregation is 1.5% (inactive).

And the nuclei count [2]?
Its nuclei count is 100%.

And the inhibition [3]?
The inhibition was 3.2% (inactive).

What about the nuclei count [3] of the same compound?
The nuclei count was 106%.

And the fluorescence slope [4]?
The fluorescence slope was -0.408 (inactive).

And the NADPH fluorescence slope [5]?
Its NADPH fluorescence slope is -1.5e-06 (inactive).

What about the slope [6] of the same compound?
Its slope is 0.00373 (inactive).

What about the inhibition [7] of the same compound?
The inhibition was 8.55% (inactive).

What about the inhibition [8] of the same compound?
The inhibition was 24.2% (inactive).

With `COc1cccc(-n2nc(C(=O)Nc3ccc4c(c3)OCO4)c3ccccc3c2=O)c1` as the compound, how does the cell count [1] read?
Its cell count is 741.

What about the inhibition [1] of the same compound?
The inhibition was 1.6% (inactive).

What about the inhibition of aggregation [2] of the same compound?
Its inhibition of aggregation is -5.9% (inactive).

What about the nuclei count [2] of the same compound?
The nuclei count was 98.3%.

What about the inhibition [3] of the same compound?
Its inhibition is -27% (inactive).

What about the nuclei count [3] of the same compound?
Its nuclei count is 118%.

And the fluorescence slope [4]?
The fluorescence slope was -0.601 (inactive).

And the NADPH fluorescence slope [5]?
Its NADPH fluorescence slope is -3.9e-05 (inactive).

What about the slope [6] of the same compound?
Its slope is 0.0101 (inactive).

And the inhibition [7]?
The inhibition was 3.08% (inactive).

And the inhibition [8]?
The inhibition was -20.2% (inactive).

Which results are given for `Cc1cccc2cc(COC(=O)C(C)(C)C)c(=O)[nH]c12`?
cell count [1]: 364; inhibition [1]: 5.1% (inactive); inhibition of aggregation [2]: 2.3% (inactive); nuclei count [2]: 102%; inhibition [3]: 14.2% (inactive); nuclei count [3]: 89.1%; fluorescence slope [4]: -0.471 (inactive); NADPH fluorescence slope [5]: 3.7e-06 (inactive); slope [6]: 0.0027 (inactive); inhibition [7]: 10.9% (inactive); inhibition [8]: 22.5% (inactive)

Which results are given for `O=C(Nc1ccc(Cc2ccc(NC(=O)N3CCOCC3)cc2)cc1)N1CCOCC1`?
cell count [1]: 494; inhibition [1]: -2% (inactive); inhibition of aggregation [2]: 15.7% (inactive); nuclei count [2]: 61.1%; inhibition [3]: 30.5% (inactive); nuclei count [3]: 82.3%; fluorescence slope [4]: -0.416 (inactive); NADPH fluorescence slope [5]: -2.3e-05 (inactive); slope [6]: 0.0036 (inactive); inhibition [7]: 0.542% (inactive); inhibition [8]: -1.84% (inactive)

For `COC(=O)Cn1c(=O)c2c(nc3n2CC(C)CN3c2ccc(C)c(C)c2)n(C)c1=O` (centres undefined), which cell count [1] is on record?
The cell count was 561.

And the inhibition [1]?
The inhibition was -11% (inactive).

And the inhibition of aggregation [2]?
The inhibition of aggregation was -7.5% (inactive).

What about the nuclei count [2] of the same compound?
The nuclei count was 110%.

And the inhibition [3]?
Its inhibition is -19.2% (inactive).

What about the nuclei count [3] of the same compound?
Its nuclei count is 118%.

And the fluorescence slope [4]?
Its fluorescence slope is -0.535 (inactive).

And the NADPH fluorescence slope [5]?
The NADPH fluorescence slope was -4.3e-05 (inactive).

And the slope [6]?
The slope was 0.00607 (inactive).

And the inhibition [7]?
Its inhibition is 13.3% (inactive).

What about the inhibition [8] of the same compound?
Its inhibition is 36% (inactive).

Which cell count [1] does the source give for `COC(=O)c1ccc(NC(=O)C(C)N2C(=O)c3ccccc3C2=O)cc1` (centres undefined) here?
Its cell count is 593.

And the inhibition [1]?
Its inhibition is -1.8% (inactive).

And the inhibition of aggregation [2]?
The inhibition of aggregation was -7.5% (inactive).

And the nuclei count [2]?
Its nuclei count is 103%.

And the inhibition [3]?
Its inhibition is -39.9% (inactive).

And the nuclei count [3]?
The nuclei count was 108%.

What about the fluorescence slope [4] of the same compound?
Its fluorescence slope is -0.614 (inactive).

What about the NADPH fluorescence slope [5] of the same compound?
Its NADPH fluorescence slope is 5.9e-06 (inactive).

And the slope [6]?
The slope was 0.0058 (inactive).

What about the inhibition [7] of the same compound?
Its inhibition is -2.42% (inactive).

What about the inhibition [8] of the same compound?
Its inhibition is 3.26% (inactive).

Which results are given for `O=C(CN1C(=O)CC(c2ccco2)Sc2ccccc21)Nc1ccccc1F` (centres undefined)?
cell count [1]: 551; inhibition [1]: -2.9% (inactive); inhibition of aggregation [2]: -3.5% (inactive); nuclei count [2]: 111%; inhibition [3]: -28.3% (inactive); nuclei count [3]: 110%; fluorescence slope [4]: -0.588 (inactive); NADPH fluorescence slope [5]: 1.9e-05 (inactive); slope [6]: 0.00681 (inactive); inhibition [7]: 12.5% (inactive); inhibition [8]: 15.3% (inactive)

What does the source list for `CCOC(=O)C1CCCN(c2c(N3CCN(c4ccccn4)CC3)c(=O)c2=O)C1` (centres undefined)?
cell count [1]: 631; inhibition [1]: 6.9% (inactive); inhibition of aggregation [2]: 11.3% (inactive); nuclei count [2]: 98.8%; inhibition [3]: -5.4% (inactive); nuclei count [3]: 132%; fluorescence slope [4]: -0.503 (inactive); NADPH fluorescence slope [5]: -3.5e-05 (inactive); slope [6]: 0.00587 (inactive); inhibition [7]: 3.88% (inactive); inhibition [8]: 27.8% (inactive)

Which results are given for `COC(=O)Nc1sc2c(c1C(N)=O)CCCCCC2`?
cell count [1]: 522; inhibition [1]: 2% (inactive); inhibition of aggregation [2]: 18.9% (inactive); nuclei count [2]: 95.2%; inhibition [3]: -53.8% (inactive); nuclei count [3]: 92%; fluorescence slope [4]: -0.509 (inactive); NADPH fluorescence slope [5]: -5.2e-05 (inactive); slope [6]: 0.00644 (inactive); inhibition [7]: 5.06% (inactive); inhibition [8]: 17.8% (inactive)

For `CCn1cc(C(=O)NC2CCc3ccccc32)c(=O)c2ccc(C)nc21` (centres undefined), which cell count [1] is on record?
The cell count was 727.

And the inhibition [1]?
The inhibition was -2.2% (inactive).

What about the inhibition of aggregation [2] of the same compound?
The inhibition of aggregation was -0.4% (inactive).

And the nuclei count [2]?
The nuclei count was 100%.

And the inhibition [3]?
The inhibition was -37% (inactive).

What about the nuclei count [3] of the same compound?
The nuclei count was 110%.

And the fluorescence slope [4]?
The fluorescence slope was -0.559 (inactive).

What about the NADPH fluorescence slope [5] of the same compound?
The NADPH fluorescence slope was 2.4e-05 (inactive).

And the slope [6]?
Its slope is 0.00594 (inactive).

What about the inhibition [7] of the same compound?
The inhibition was 7.46% (inactive).

What about the inhibition [8] of the same compound?
Its inhibition is 13.4% (inactive).
